This is an account of results in PubChem BioAssay AID2023 (NMMLSC, 2009).

The whole screen tested about 320,000 compounds, of which about 1,100 (0.34%) were called active. This excerpt belongs to a sample that is enriched for actives. A number with no mark means an inactive call.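 The calls were made as follows: active = GFP response vs DMSO above a set limit, about the screen mean plus 3 SD (cut at about 150% in these data); inconclusive = under 70 cell events counted for the yeast strain; inactive = the rest.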

The assay in a line: modulators of LAP4-GFP expression in yeast, primary screen, S. cerevisiae, multiplex flow cytometry, MLPCN library (AID 2023). The following applies: 3 h, at 10 µM, stronger effect = higher value, median GFP as percent of DMSO wells.
With `COc1cccc(NC(=O)C2CCCN(c3ncnc4c3nc3n4CCCCC3)C2)c1` (stereo unspecified), the GFP response vs DMSO is 94.5%.

For `Cc1ccc(N=Cc2c(O)cc(C)oc2=O)c(C)c1`, the GFP response vs DMSO is 100%.

Consider `CCc1noc(C)c1C(=O)Nc1nc(-c2ccccc2)cs1`, for which the GFP response vs DMSO was 115%.

As for `COC(=O)c1ccc(-c2noc(CN(Cc3ccccn3)CC3CCCO3)n2)cc1` (stereo unspecified), the GFP response vs DMSO was 98.4%.

Take `Cc1ccc2nsnc2c1NC(=O)c1ccccc1[N+](=O)[O-]`: the GFP response vs DMSO is 93.2%.

As to `CCc1ccc2c(c1)C1(NN=C(c3ccccc3)S1)C(=O)N2` (stereo unspecified), the GFP response vs DMSO is 169% (active).

Take `O=C(CSc1ncn[nH]1)N/N=C/c1ccc(F)cc1`: the GFP response vs DMSO is 117%.

Consider `C=CCOc1ccc(Cl)cc1CNCCCN1CCOCC1`, for which the GFP response vs DMSO is 91.3%.

With `O=C(Nc1cccnc1)c1ccc(Cl)c([N+](=O)[O-])c1`, the GFP response vs DMSO was 119%.

On to `Brc1ccc(Nc2c3c(nc4ncnn24)CCC3)cc1`, for which the GFP response vs DMSO is 103%.

On to `Cc1ccc(-c2nn(C(C)(C)C)c3ncnc(N)c23)cc1`, for which the GFP response vs DMSO was 190% (active).

Regarding `OC(CNCCc1ccc(Cl)cc1Cl)COc1ccccc1` (stereo unspecified), the GFP response vs DMSO is 93.6%.

For `O=c1[nH]c(CCl)nc2cc(-c3ccc(Cl)cc3)sc12`, the GFP response vs DMSO is 163% (active).

In the case of `O=C(O)C1OC(C(=O)O)C2C1C(F)(F)C2(F)F` (stereo unspecified), the GFP response vs DMSO is 99.4%.

For the molecule `COC(=O)Cc1cnc(NC(=O)CSc2nc(C(C)C)cc(=O)[nH]2)s1`, the GFP response vs DMSO was 114%.

Regarding `CC1=C/C(=N\OS(=O)(=O)c2ccccc2)C=CC1=O`, the GFP response vs DMSO is 257% (active).

Regarding `O=C(NNC(=S)NC(=O)c1cn(-c2ccccc2)nc1-c1ccccc1)c1ccncc1`, the GFP response vs DMSO is 159% (active).

For `CCCn1nc(C(=O)NNC(=O)CSCC(=O)Nc2cc(C)on2)c2ccccc2c1=O`, the GFP response vs DMSO was 91.7%.

Consider `CC(NC(=O)COc1cccnc1[N+](=O)[O-])c1ccc(Cl)cc1Cl` (stereo unspecified), for which the GFP response vs DMSO is 116%.

For `CN(c1cccc(NC(=O)Nc2ccc(Cl)cc2)c1)S(C)(=O)=O`, the GFP response vs DMSO was 107%.

Take `CCCc1ccc(OCC(=O)NNC(=S)NC(=O)c2ccco2)cc1`: the GFP response vs DMSO was 182% (active).

Regarding `CCCn1nc(C(=O)NNC(=O)CCOc2ccccc2OCC)c2ccccc2c1=O`, the GFP response vs DMSO is 217% (active).

Turning to `O=[N+]([O-])c1ccc(F)cc1Oc1nc(-c2cccnc2)nc2ccccc12`, the GFP response vs DMSO was 100%.

Turning to `COc1ccc(Cn2c(-c3ccc(Cl)cc3)c[n+]3ccccc23)cc1`, the GFP response vs DMSO is 101%.

On to `Cc1[nH][nH]c(=O)c1C(c1ccc(-c2ccc(Cl)cc2)o1)c1c(C)[nH][nH]c1=O`, for which the GFP response vs DMSO is 184% (active).

For `COc1cc(C)c(C(C)C)cc1S(=O)(=O)n1ccnc1`, the GFP response vs DMSO was 89.6%.

For the molecule `CC1(C)CC(=O)C2=C(C1)N=C1SCCC(=O)N1C2c1ccc(C(F)(F)F)cc1` (stereo unspecified), the GFP response vs DMSO is 98.2%.

With `Oc1cccc(/C=N/Nc2ccc(Cl)nn2)c1O`, the GFP response vs DMSO was 89.6%.

On to `Cc1ccccc1OCCC(=O)OCC(=O)NCCc1ccc(S(N)(=O)=O)cc1`, for which the GFP response vs DMSO is 91.6%.

On to `CCc1c(C)c2ccc(OC3CCCCC3=O)cc2oc1=O` (stereo unspecified), for which the GFP response vs DMSO was 99.3%.

Consider `COc1ccc(NC(=O)/C(Cl)=C(/Cl)S(=O)Cc2ccc(C)cc2)cn1` (stereo unspecified), for which the GFP response vs DMSO was 201% (active).

Consider `COc1ccc(C)cc1NC(=O)CSc1cccc[n+]1[O-]`, for which the GFP response vs DMSO is 99.3%.

Turning to `O=C(Nc1ccc(Cl)cc1)c1cccc(OC(=S)N2CCOCC2)c1`, the GFP response vs DMSO is 65.6%.

As to `C#CCOCCOCCOCCNc1nc(N2CCN(C(=O)CCCCCCCCCCNC(=O)[C@H]([C@@H](C)CC)n3cc(CCCCN=C(N)N)nn3)CC2)nc(N2CCN(C(=O)CCCCCCCCCCNC(=O)[C@H](CO)n3cc(CCCSC)nn3)CC2)n1`, the GFP response vs DMSO is 135%.

As to `CCn1c(SCC(=O)Nc2ccc(OC)c(OC)c2)nnc1-c1c[nH]c2ccccc12`, the GFP response vs DMSO is 98.2%.

As to `CCc1noc(C)c1C(=O)Nc1nc2ccc(OC)cc2s1`, the GFP response vs DMSO is 152% (active).

Consider `CC1C=CCC2C(=O)N(c3cccc(C(=O)N4CCCCCC4)c3)C(=O)C12` (stereo unspecified), for which the GFP response vs DMSO is 97.9%.

Turning to `CCOc1ccc(NC(=S)NC(=O)/C=C/c2ccc(OC)cc2)c([N+](=O)[O-])c1`, the GFP response vs DMSO is 95.5%.

As to `O=C(/C=C/c1ccc(Cl)c([N+](=O)[O-])c1)c1cccnc1`, the GFP response vs DMSO is 236% (active).

As for `Cc1ccc(C(=O)N2CCCC(c3ccccc3)=N2)cc1`, the GFP response vs DMSO was 107%.

As for `Cc1cc(NC(=O)CCN2CCN(Cc3ccccc3)CC2)ccc1Br`, the GFP response vs DMSO is 83.3%.

On to `Cc1cc(O)c(Sc2ccccc2)c(=O)o1`, for which the GFP response vs DMSO was 109%.

With `Cc1ccc(NC(=O)N2CCSc3ccccc32)cc1`, the GFP response vs DMSO was 96.8%.

In the case of `CCc1ccc(N(CC(=O)NCc2cccnc2)S(=O)(=O)c2ccccc2)cc1`, the GFP response vs DMSO is 96.7%.

For `COc1ccc(Nc2ccc([N+](=O)[O-])cn2)cn1`, the GFP response vs DMSO was 89.6%.

Consider `COc1ccccc1C(=O)Nc1ccc(OCc2nnc3c4ccccc4c(C)nn23)cc1`, for which the GFP response vs DMSO is 102%.

Consider `CC(C)(C)OC(=O)C[C@@H]1C/C=C\C[C@@H](CC(=O)N[C@H](CO)Cc2ccccc2)C(=O)NC[C@@H](c2ccccc2)OC1=O`, for which the GFP response vs DMSO was 83%.

As for `Cc1cc(=O)n2nc(N3CCCC(C(=O)NCc4cccc(Cl)c4)C3)sc2n1` (stereo unspecified), the GFP response vs DMSO was 92.2%.

With `CC1CC2=C(CC1/C=N/NC(N)=S)C(C)(C)CCC2` (stereo unspecified), the GFP response vs DMSO is 154% (active).

For the molecule `COc1ccc2c(c1)O/C(=C\c1ccccc1O)C2=O`, the GFP response vs DMSO was 108%.

As for `Cc1onc(-c2ccccc2)c1C(=O)NNC(=S)NC(=O)c1ccc(F)cc1`, the GFP response vs DMSO is 102%.
